Screens as filed in PubChem BioAssay.
The list is not random: actives were taken first. Their share in the collection is about 9%.
ALOX12 inh = ALOX12 (human) lipoxygenase inhibition; P18054; purified 12hLO, xylenol orange hydroperoxide absorbance; Potency, µM (doses to about 108 µM), usual class: inhibitors; 580,000 compounds, 1.1% hits; AID 1671190
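Purified human 12hLO (150 nM final) in 25 mM Hepes, 0.01% Triton X-100, pH 7.0 was preincubated 15 min at room temperature with compound. Then 40 uM arachidonic acid was added, 30 min. Hydroperoxide was read by Fe-XO absorbance ratio 573/405 nm.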
PLK1 PBD inh = blocks phosphopeptide binding to human PLK1 polo-box domain. P53350. Plk1 PBD binding of FITC phosphopeptide, fluorescence polarization. Potency, µM, hits mostly inhibitors. 360,000 compounds, 2.8% hits. AID 720504; further: series mostly up to about 57 µM; nearly all actives have a fitted effect of over 65% in size
BAZ2B inh = inhibitors of human BAZ2B bromodomain; Potency, µM (titrated, usually from 114 µM), actives largely listed as inhibitors; AID 504333; AlphaScreen BAZ2B-H3K14Ac peptide displacement; 360,000 compounds, 4.4% hits; further: nearly all actives have a fitted effect of over 60% in size
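AlphaScreen displacement: compounds (up to 110uM) incubated 30 min at room temperature with a preformed 50 nM BAZ2B/50 nM biotinylated H3K14Ac peptide complex in PBS pH 7.4 with Tween-20. Donor and acceptor beads at 10 ug/mL final added, 20 min light-protected before reading.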
HP1b binding inh = inhibitors of HP1-beta chromodomain binding to methylated histone tails; AlphaScreen HP1-beta / biotin-H3K9me3 peptide binding; 390,000 compounds, 0.56% hits; Potency, µM (titrated, usually from 114 µM), actives largely listed as inhibitors; further: nearly all actives have a fitted effect of over 70% in size
Target sequence (P83916 whole entry, looked up): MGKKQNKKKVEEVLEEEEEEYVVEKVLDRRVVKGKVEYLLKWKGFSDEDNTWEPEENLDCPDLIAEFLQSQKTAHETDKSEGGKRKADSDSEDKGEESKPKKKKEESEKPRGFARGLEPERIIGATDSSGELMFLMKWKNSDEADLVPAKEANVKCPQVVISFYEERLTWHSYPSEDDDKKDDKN
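HP1-beta protein (50 nM final) preincubated 30 min at room temperature with biotinylated H3(1-18)K9me3 peptide (50 nM) in PBS pH 7.4, 0.01% Tween-20, then compound added for 30 min. AlphaScreen streptavidin donor/nickel chelate acceptor beads (10 ug/mL final), 30 min dark, luminescence read.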
G9a inh = blocks human histone lysine methyltransferase G9a; 350,000 compounds, 8.8% hits; AID 504332; Potency, µM (highest dose often 102 µM), hits mostly inhibitors; G9a H3K9 monomethylation, AlphaScreen, 2 h; Q96KQ7; further: nearly all actives have a fitted effect of over 75% in size
Target sequence (Q96KQ7 913-1193 limits assumed): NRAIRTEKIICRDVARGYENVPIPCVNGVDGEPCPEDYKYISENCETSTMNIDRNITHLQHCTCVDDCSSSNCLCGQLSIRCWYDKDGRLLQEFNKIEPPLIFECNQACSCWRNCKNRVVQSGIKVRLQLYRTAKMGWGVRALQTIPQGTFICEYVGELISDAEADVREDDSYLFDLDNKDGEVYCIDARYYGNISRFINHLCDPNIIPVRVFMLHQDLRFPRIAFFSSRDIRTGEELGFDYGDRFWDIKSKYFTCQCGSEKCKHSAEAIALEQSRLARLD
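Chemiluminescent proximity detection of H3K9 monomethylation, read after 10 min bead incubation in the dark. Reaction: 20 nM G9a, 500 nM biotin-H3K9 peptide, 20 uM SAM cofactor, 2 h, room temperature, following 15 min enzyme-compound preincubation.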
JMJD2A Tudor = inhibitors of human JMJD2A Tudor domain; Potency, µM (highest dose often 114 µM), most hits filed as inhibitors; 390,000 compounds, 4.4% hits; AlphaScreen JMJD2A-Tudor / H3K4me3 peptide binding; further: nearly all actives have a fitted effect of over 50% in size
Each line names hits and unclear results; the compound was inactive in the other large screens; ! = a repeat was not active. The call rests on the fitted dose curve; in most records, active means well fitted curve in the direction sought with a large enough effect; inconclusive means small, poorly fitted or top-dose-only effect, or another doubt; inactive means no such curve, though single readings can be large; an effect the other way counts as inactive or inconclusive.

Cc1ccc(/C=N/n2c(C3CCCCC3)n[nH]c2=S)o1	ALOX12 inh inconclusive, PLK1 PBD inh inconclusive, HP1b binding inh inconclusive, G9a inh 2µM, JMJD2A Tudor 10µM
COc1cccc(C2c3c(ncn(CCN4CCOCC4)c3=N)Oc3ccc4ccccc4c32)c1 (stereo not given)	none (no result: ALOX12 inh, PLK1 PBD inh, BAZ2B inh, HP1b binding inh, G9a inh)
Cc1[nH]n(-c2ccccc2)c(=O)c1C(=O)Nc1ccccc1	ALOX12 inh inconclusive
CCCC(C)NC(=O)c1ccc2[nH]c3c(c2c1)CC(C)CC3 (stereo not given)	G9a inh inconclusive
CCN(CC)S(=O)(=O)c1cc(NC(=O)C(C)N2CCN(c3ccccn3)CC2)ccc1C (stereo not given)	BAZ2B inh inconclusive
CCNC(=O)c1ccc(NC(=O)N2CCCCc3ccccc32)cc1	none (no result: PLK1 PBD inh)
N#C/C(=C\c1ccc(-c2ccc(Br)cc2)o1)C(=O)Nc1ccccc1O	none (no result: PLK1 PBD inh)
Cc1[nH]c2ccccc2c1/C=N/Nc1ccc([N+](=O)[O-])cc1	BAZ2B inh inconclusive, HP1b binding inh inconclusive, G9a inh 8.9µM
N#CC1=C(N)SC(N)=C(C#N)C1c1ccnc2ccccc12	ALOX12 inh 4.5µM, PLK1 PBD inh inconclusive, BAZ2B inh inconclusive, G9a inh 2.5µM, JMJD2A Tudor 56µM
Cc1ccc(S(=O)(=O)N(C)C)cc1NC(=O)CSc1nc2ncc(Cl)cc2[nH]1	G9a inh 35.5µM
COC(=O)C1=C(C(=O)OC)C(c2ccccc2O)c2sc(=O)[nH]c2S1 (stereo not given)	ALOX12 inh 45µM, PLK1 PBD inh 4.2µM, BAZ2B inh inconclusive, G9a inh 10µM
CC1CN(C(=O)C(C)N2CCN(c3ccccc3Cl)CC2)CC(C)O1 (stereo not given)	none
COc1ccc(-c2c(C)nc(N)nc2-c2ccc(OCc3ccccc3)cc2O)cc1	none (no result: PLK1 PBD inh, BAZ2B inh, HP1b binding inh, G9a inh, JMJD2A Tudor)
CCCCOc1ccc(/C(O)=C2/C(=O)C(=O)N(Cc3cccnc3)C2c2ccncc2)c(C)c1 (stereo not given)	G9a inh 45µM
CN1CCN(CC/C=C2/c3ccccc3Sc3ccc(S(=O)(=O)N(C)C)cc32)CC1	ALOX12 inh inconclusive, BAZ2B inh inconclusive, G9a inh 50.1µM!, JMJD2A Tudor inconclusive
O=C(O)CCCC(=O)Nc1cccc2cccnc12	none
CSCc1ccc(C(=O)N2CCCC(Nc3ccc4c(c3)OCCO4)C2)o1 (stereo not given)	G9a inh 79µM
Cc1[nH]c2ccccc2c1/C=N/Nc1nncn1N	ALOX12 inh inconclusive, BAZ2B inh 50µM, G9a inh 35µM
O=C(/C=C/c1ccc(OCCCF)cc1)N1CCOCC1	none
CCCn1c(SCC(=O)C(C)(C)C)nc2ccccc21	G9a inh 35µM
COc1cc(CNc2nc3c(C)cc(C)cc3s2)ccc1O	ALOX12 inh inconclusive, BAZ2B inh 50.1µM, G9a inh 44.7µM, JMJD2A Tudor inconclusive
CCc1ccc(NC(=O)CSc2n[nH]c(C)c2[N+](=O)[O-])cc1	none
Cc1c(C(=O)NCc2cccc(Cl)c2)sc2nc3n(c(=O)c12)CCCC3	BAZ2B inh 17.8µM, G9a inh 15.8µM, JMJD2A Tudor 79.4µM (no result: PLK1 PBD inh)
CC(C)(C)C(=O)Nc1c2c(nn1-c1ccc(F)cc1)CSC2	none
COc1ccc(Cc2nc3ccccc3n2CC(=O)N/N=C/c2ccc(O)cc2)cc1OC	none
COc1ccccc1N(C(=O)c1snc(C(N)=O)c1N)C(C(=O)NC1CCCC1)c1ccc(N(C)C)cc1 (stereo not given)	BAZ2B inh 35µM, JMJD2A Tudor inconclusive
CN(Cc1ccc(-c2ccccc2)cc1)Cc1ccc(N(C)C)cc1	none (no result: PLK1 PBD inh, BAZ2B inh, HP1b binding inh, G9a inh, JMJD2A Tudor)
COc1ccc(C(C)NC(=S)NCc2ccc(F)cc2)cc1OC (stereo not given)	none
COc1cccc(Cn2nnc(C(=O)Nc3ccc(C)cc3)c2N)c1	none
COc1ccc(N2CCN(C(=O)c3ccc(CS(=O)c4cccc(C)c4)o3)CC2)cc1 (stereo not given)	ALOX12 inh inconclusive, BAZ2B inh inconclusive, G9a inh 56.2µM
CC(=O)c1cccc(NC(=O)CN(C)S(=O)(=O)c2ccc3c(c2)CC(C)N3C(C)=O)c1 (stereo not given)	none
Cc1ccc(-n2nc3c(c2NC(=O)c2ccc(Br)o2)CSC3)c(C)c1	ALOX12 inh 8.9µM, G9a inh 40µM
O=C(O)CCCCCn1c(SCC(=O)c2ccc(O)c(O)c2)nc2ccsc2c1=O	ALOX12 inh inconclusive, BAZ2B inh inconclusive, G9a inh 79µM, JMJD2A Tudor inconclusive
COc1ccc(/C=N/N=C2\SCC(=O)N2c2c(C)n(C)n(-c3ccccc3)c2=O)cc1OC	BAZ2B inh inconclusive, G9a inh 8.9µM
